In the first test the target is GPR137. Put plainly: pooled miR-30 sensor sort-seq; sequence = guide strand. The settings on record: shRNA.
Consider TAGCTGAGACGCTTGTGCCCAT, for which the sensor-assay potency score (higher = more potent) was -0.72.
Same read-out and setting: to AAGAACTGCAGGCAGACGGGGC belongs -0.842; to TAGAGCAGGACCATGGCGCCAC, -0.353; to ATGACGAACAGGGAGTCGCTCA, -1.35.
On the same count and under the same terms, to TTGGCCTCCAGGTAGATGCTAG belongs -0.691; to TCCAGGTAGATGCTAGTGGAGG, -2.54; to AGTGCTGTCAGGTTGTAGCAGG, -1.93.
On the same count and under the same terms, under TCAGACACATTGTACCAGCCGT stands -0.426.
Sequence TCATTCACCAGGTCCGCCTGGT gave a sensor-assay potency score (higher = more potent) of 0.279.

Another test deals with GPR172A. The test is described as above. The settings on record: shRNA.
Take TTGGTCAGCGCGTTGGTGGCGG: the sensor-assay potency score (higher = more potent) is -0.894.
AAAACGCTCAAGGAAGTCGAGC had a sensor-assay potency score (higher = more potent) of -1.04.
The sequence TTAGGGTCTGGACCAGGGGTGG yielded a sensor-assay potency score (higher = more potent) of -1.64.
Consider TGATAGAAGCTGATAGGCCTTA, for which the sensor-assay potency score (higher = more potent) is -0.123.
On to TCACGTAGGAGAACACGCCAAG, for which the sensor-assay potency score (higher = more potent) is -1.31.
The sequence TTCTGCTGTGGAACACGTGATA showed a sensor-assay potency score (higher = more potent) of -0.914.
On the same count and under the same terms, to TTGGTGGCTCTTGCAGTGGTGA belongs -1.5; to TGACATTCGAGGCACAGCATGC, -1.17.
On the same count and under the same terms, to TGACCCAGGAAGAATGACCGTA belongs -0.348; to TTCACGTAGGAGAACACGCCAA, -0.595.
With AAGAATGACCGTAAGAAGCGAG, the sensor-assay potency score (higher = more potent) was -0.349.
Same read-out and setting: to TGGAACACGTGATAGATGCTGG belongs -0.57.

The next test has as its target GPR173. The description is as above. To be noted: shRNA.
For the sequence AAGGCCACAATCTTGCAGCTGA, the sensor-assay potency score (higher = more potent) was determined as 0.463.
On the same count and under the same terms, to TCACGCACATAATCAGTCCTAG belongs -0.629.
For the sequence AATCAGTCCTAGCAGTACCAGC, the sensor-assay potency score (higher = more potent) was -1.44.
Sequence TACTCGAAGAGGAGCAGCTTGC came in with a sensor-assay potency score (higher = more potent) of -1.59.
Same read-out and setting: to TAGCGGGTGACGCTGATGCAGA belongs -1.36; to TGCACTGGCTTCATCTTGCGGT, -0.396.
Regarding TTGCCGTAGACAGCATGGGTAG, the sensor-assay potency score (higher = more potent) is -1.57.
TAAACTTGTAGGTGCCCACGTC returned a sensor-assay potency score (higher = more potent) of 0.745.
Same read-out and setting: to ATAAAGGCCACAATCTTGCAGC belongs -0.595; to TTCACCCTTGACCTCGTCCATG, -1.32; to TTTCACAAACACTCGCCAGTAG, -0.0654.
Same read-out and setting: to TGAAGGTCCATGAAGAGCCGTG belongs -0.497.

In the next test the target is GPR176. The description is as above. The settings on record: shRNA.
In the case of TAGAGGACTGAGTAGTACCTGT, the sensor-assay potency score (higher = more potent) is -0.351.
The sequence TTGCTCCAGACTTCCGTGCAGG registered a sensor-assay potency score (higher = more potent) of -0.956.
On the same count and under the same terms, under ATAGATGTCAGCCACATTGGTT stands -1.26; under TTTTTAATGAACCTGTTGGTGA, -0.59.
The same measure, in the same setting: to AAAAATTTGACGACCTTGCAGA belongs -0.383; to TTTATTGTTTCTGCTCATCTTC, -0.299; to TAACACCATGAAGTTTCCGAGC, -1.48.

The values are drawn from the OligoGym collection.
Further: reference of the scale not given here.
